Structures can show the parent of a compound that is named as a salt. ± gives the standard deviation of the averaged measurements.
Assays:
Experiment in all cases: growth (OD600 after 10 h); higher = more growth (less inhibition)
[1] = test system: E. coli TESEC Alr+ wild-type control; conditions: compound 0.1 mM; raw OD600 reference: median of DMSO wells 0.241, cell-free background 0.041
Method: (§1)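 TESEC Mtb Alr E. coli, or the Alr+ wild-type control, in 384-well plates with Prestwick library compounds at 0.1 mM and 1% DMSO, across arabinose induction levels of 1E3 to 1E7 nM. Growth is read as OD600 after 10 h at 37 °C in triplicate biological replicates.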

E. coli TESEC Mtb Alr [2] = conditions: compound 0.1 mM
Method: as §1

E. coli TESEC Mtb Asd = conditions: compound 0.1 mM
Method: (§2)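 TESEC E. coli strains in which the native enzyme is deleted and replaced by arabinose-inducible Mtb Asd, DapB, CysH or TrpD, each grown in its selective medium. Strains were screened against the Prestwick library at 0.1 mM and 1% DMSO in 384-well format at low and high arabinose induction. Growth is read as OD600 after 10 h in triplicate.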

E. coli TESEC Mtb DapB = conditions: compound 0.1 mM
Method: as §2

[3] = test system: E. coli TESEC Alr+ wild-type control; conditions: compound 0.1 mM; raw OD600 reference: median of DMSO wells 0.49, cell-free background 0.052
Method: (§3)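 TESEC Mtb Alr E. coli (ΔaraC ΔtolC ΔentC Δalr ΔdadX, arabinose-inducible Mtb Alr) or the Alr+ wild-type control strain, grown in defined M9-fructose medium without D-alanine in 96-well plates with Prestwick library compounds at 0.1 mM and 1% DMSO. Low Alr induction is 0.1 µM arabinose and high induction is 10 mM arabinose.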

E. coli TESEC Mtb Alr [4] = conditions: compound 0.1 mM; remark: listed apart in the source
Method: as §3

[5] = arabinose 1000 nM, raw OD600 reference: median of DMSO wells 0.294, cell-free background 0.041
[6] = arabinose 10000 nM, raw OD600 reference: median of DMSO wells 0.264, cell-free background 0.041
[7] = arabinose 100000 nM, raw OD600 reference: median of DMSO wells 0.201, cell-free background 0.041
[8] = arabinose 1000000 nM, raw OD600 reference: median of DMSO wells 0.193, cell-free background 0.041
[9] = arabinose 10000000 nM, raw OD600 reference: median of DMSO wells 0.146, cell-free background 0.041
[10] = arabinose induction (level): High, raw OD600 reference: median of DMSO wells 0.331, cell-free background 0.041
[11] = arabinose induction (level): Low, raw OD600 reference: median of DMSO wells 0.417, cell-free background 0.041
[12] = arabinose induction (level): High, raw OD600 reference: median of DMSO wells […], cell-free background 0.041
[13] = arabinose induction (level): Low, raw OD600 reference: median of DMSO wells 0.227, cell-free background 0.041
[14] = arabinose 100 nM, raw OD600 reference: median of DMSO wells 0.413, cell-free background 0.052
[15] = arabinose 10000000 nM, raw OD600 reference: median of DMSO wells […], cell-free background 0.052

Structure (SMILES) | growth [1] | growth (E. coli TESEC Mtb Alr [2]; [5]) | growth (E. coli TESEC Mtb Alr [2]; [6]) | growth (E. coli TESEC Mtb Alr [2]; [7]) | growth (E. coli TESEC Mtb Alr [2]; [8]) | growth (E. coli TESEC Mtb Alr [2]; [9]) | growth (E. coli TESEC Mtb Asd; [10]) | growth (E. coli TESEC Mtb Asd; [11]) | growth (E. coli TESEC Mtb DapB; [12]) | growth (E. coli TESEC Mtb DapB; [13]) | growth [3] | growth (E. coli TESEC Mtb Alr [4]; [14]) | growth (E. coli TESEC Mtb Alr [4]; [15])
CC1=C(CC(=O)O)c2cc(F)ccc2/C1=C\c1ccc([S+](C)[O-])cc1 (stereo unspecified) [Sulindac] | 0.166 ± 0.0055 | 0.206 ± 0.0077 | 0.181 ± 0.0019 | 0.125 ± 0.0091 | 0.0898 ± 0.0021 | 0.103 ± 0.0038 | 0.151 ± 0.018 | 0.243 ± 0.012 | 0.151 ± 0.013 | 0.196 ± 0.054 | 0.364 ± 0.036 | 0.364 ± 0.063 | 0.11 ± 0.01
Cc1c(C)c2c(c(C)c1O)CCC(C)(COc1ccc(CC3SC(=O)NC3=O)cc1)O2 (stereo unspecified) [Troglitazone] | 0.0771 ± 0.022 | 0.108 ± 0.06 | 0.0436 ± 0.0028 | 0.16 ± 0.011 | 0.0474 ± 0.003 | 0.104 ± 0.016 | 0.0511 ± 0.00036 | 0.0536 ± 0.0033 | 0.08 ± 0.0038 | 0.126 ± 0.04 | 0.445 ± 0.029 | 0.0885 ± 0.025 | 0.0573 ± 0.00085
CC(C(=O)O)c1cccc(Oc2ccccc2)c1 (stereo unspecified) [Fenoprofen calcium salt dihydrate] | 0.22 ± 0.0072 | 0.267 ± 0.013 | 0.266 ± 0.0086 | 0.147 ± 0.0054 | 0.192 ± 0.0067 | 0.134 ± 0.0015 | 0.361 ± 0.075 | 0.322 ± 0.042 | 0.205 ± 0.01 | 0.192 ± 0.014 | 0.489 ± 0.089 | 0.397 ± 0.009 | 0.255 ± 0.0093
CN(C)CCN1C(=O)c2ccccc2N(C)c2ccccc21 [Dibenzepine hydrochloride] | 0.234 ± 0.0039 | 0.312 ± 0.018 | 0.286 ± 0.0089 | 0.185 ± 0.03 | 0.167 ± 0.0098 | 0.139 ± 0.0036 | 0.23 ± 0.059 | 0.317 ± 0.04 | 0.165 ± 0.012 | 0.187 ± 0.0044 | 0.608 ± 0.13 | 0.415 ± 0.0072 | 0.34 ± 0.015
CCN1CCCC(OC(=O)C(c2ccccc2)c2ccccc2)C1 (stereo unspecified) [Piperidolate hydrochloride] | 0.18 ± 0.0021 | 0.264 ± 0.0065 | 0.259 ± 0.012 | 0.161 ± 0.01 | 0.157 ± 0.0096 | 0.136 ± 0.0042 | 0.176 ± 0.025 | 0.428 ± 0.14 | 0.178 ± 0.018 | 0.182 ± 0.0083 | 0.555 ± 0.023 | 0.4174 ± 0.0019 | 0.329 ± 0.011
Clc1ccc(CO/N=C(\Cn2ccnc2)c2ccc(Cl)cc2Cl)c(Cl)c1 [Oxiconazole Nitrate] | 0.0527 ± 0.0022 | 0.0489 ± 0.0051 | 0.0625 ± 0.0013 | 0.0581 ± 0.003 | 0.0621 ± 0.0011 | 0.0621 ± 0.0089 | 0.0621 ± 0.001 | 0.0577 ± 0.0051 | 0.0621 ± 0.0016 | 0.0618 ± 0.0051 | 0.0828 ± 0.0028 | 0.095 ± 0.058 | 0.0891 ± 0.0035
CCN(CC)CCNC(=O)c1cc(S(C)(=O)=O)ccc1OC [Tiapride hydrochloride] | 0.249 ± 0.0035 | 0.295 ± 0.01 | 0.263 ± 0.0064 | 0.213 ± 0.016 | 0.184 ± 0.0024 | 0.149 ± 0.0067 | 0.295 ± 0.057 | 0.422 ± 0.045 | 0.183 ± 0.023 | 0.218 ± 0.035 | 0.481 ± 0.087 | 0.422 ± 0.011 | 0.361 ± 0.013
c1ccc(CC2=NCCN2)cc1 [Tolazoline hydrochloride] | 0.2459 ± 0.0022 | 0.301 ± 0.018 | 0.253 ± 0.0071 | 0.191 ± 0.0077 | 0.172 ± 0.0039 | 0.149 ± 0.0054 | 0.264 ± 0.08 | 0.435 ± 0.036 | 0.191 ± 0.017 | 0.256 ± 0.052 | 0.493 ± 0.064 | 0.413 ± 0.007 | 0.364 ± 0.012
Cc1cccc(CN2CCN(C(c3ccccc3)c3ccc(Cl)cc3)CC2)c1 (stereo unspecified) [Meclozine dihydrochloride] | 0.278 ± 0.0073 | 0.279 ± 0.011 | 0.302 ± 0.006 | 0.174 ± 0.023 | 0.129 ± 0.0042 | 0.185 ± 0.0054 | 0.207 ± 0.024 | 0.242 ± 0.0061 | 0.209 ± 0.0042 | 0.247 ± 0.021 | 0.427 ± 0.021 | 0.428 ± 0.031 | 0.143 ± 0.0093
CCCOc1ccc2[nH]c(NC(=O)OC)nc2c1 [Oxibendazol] | 0.264 ± 0.025 | 0.309 ± 0.021 | 0.269 ± 0.0059 | 0.213 ± 0.028 | 0.183 ± 0.0022 | 0.151 ± 0.0057 | 0.353 ± 0.1 | 0.425 ± 0.048 | 0.191 ± 0.013 | 0.219 ± 0.027 | 0.518 ± 0.085 | 0.409 ± 0.0096 | 0.345 ± 0.039
COc1cc2c(cc1OC)C(=O)C(CC1CCN(Cc3ccccc3)CC1)C2 (stereo unspecified) [Donepezil hydrochloride] | 0.168 ± 0.0034 | 0.251 ± 0.0063 | 0.259 ± 0.0054 | 0.158 ± 0.0035 | 0.174 ± 0.013 | 0.142 ± 0.0099 | 0.234 ± 0.039 | 0.4033 ± 0.0016 | 0.167 ± 0.021 | 0.199 ± 0.039 | 0.56 ± 0.055 | 0.404 ± 0.011 | 0.325 ± 0.0069
O=C(OCC(O)CO)c1ccccc1Nc1ccnc2cc(Cl)ccc12 (stereo unspecified) [Glafenine hydrochloride] | 0.116 ± 0.0048 | 0.146 ± 0.006 | 0.164 ± 0.017 | 0.187 ± 0.026 | 0.102 ± 0.0023 | 0.144 ± 0.0045 | 0.253 ± 0.04 | 0.17 ± 0.021 | 0.196 ± 0.0089 | 0.276 ± 0.059 | 0.374 ± 0.0054 | 0.384 ± 0.022 | 0.149 ± 0.02
COc1ccc2[nH]c([S+]([O-])Cc3ncc(C)c(OC)c3C)nc2n1 (stereo unspecified) [Tenatoprazole] | 0.202 ± 0.008 | 0.192 ± 0.0066 | 0.227 ± 0.012 | 0.128 ± 0.0093 | 0.0829 ± 0.0019 | 0.134 ± 0.0048 | 0.388 ± 0.031 | 0.379 ± 0.065 | 0.184 ± 0.0083 | 0.201 ± 0.017 | 0.35 ± 0.01 | 0.397 ± 0.013 | 0.196 ± 0.035
CC[C@H]1OC(=O)[C@H](C)[C@@H](O[C@H]2C[C@@](C)(OC)[C@@H](O)[C@H](C)O2)[C@H](C)[C@@H](O[C@@H]2O[C@H](C)C[C@H](N(C)C)[C@H]2O)[C@](C)(O)C[C@@H](C)C(=O)[C@H](C)[C@@H](O)[C@]1(C)O [Erythromycin] | 0.04107 ± 0.00038 | 0.0413 ± 0.0016 | 0.03973 ± 5.8e-05 | 0.0421 ± 0.0013 | 0.0401 ± 0.0001 | 0.0414 ± 0.00076 | 0.0563 ± 0.0023 | 0.0536 ± 0.0019 | 0.04857 ± 0.00045 | 0.052 ± 0.0057 | 0.0538 ± 0.0043 | 0.0567 ± 0.0002 | 0.05153 ± 0.00031
CC(C)(Oc1ccc(C2CC2(Cl)Cl)cc1)C(=O)O (stereo unspecified) [Ciprofibrate] | 0.205 ± 0.046 | 0.263 ± 0.0056 | 0.273 ± 0.0078 | 0.154 ± 0.004 | 0.187 ± 0.016 | 0.123 ± 0.0026 | 0.26 ± 0.032 | 0.303 ± 0.051 | 0.203 ± 0.018 | 0.207 ± 0.012 | 0.515 ± 0.079 | 0.43 ± 0.0055 | 0.312 ± 0.016
CC(=O)Nc1ccc(O)cc1 [Acetaminophen] | 0.251 ± 0.0034 | 0.315 ± 0.0071 | 0.277 ± 0.0034 | 0.202 ± 0.0068 | 0.188 ± 0.0053 | 0.162 ± 0.0048 | 0.473 ± 0.034 | 0.455 ± 0.0071 | 0.215 ± 0.018 | 0.251 ± 0.027 | 0.559 ± 0.083 | 0.407 ± 0.015 | 0.335 ± 0.011
CNCCC=C1c2ccccc2C=Cc2ccccc21 [Norcyclobenzaprine] | 0.182 ± 0.016 | 0.194 ± 0.022 | 0.254 ± 0.014 | 0.157 ± 0.0048 | 0.0991 ± 0.0027 | 0.111 ± 0.0032 | 0.204 ± 0.045 | 0.238 ± 0.036 | 0.186 ± 0.009 | 0.21 ± 0.0089 | 0.514 ± 0.015 | 0.419 ± 0.011 | 0.212 ± 0.011

Source: the supplement of paper PMC9262897, “Low-cost anti-mycobacterial drug discovery using engineered E. coli” (Nature Communications, 2022)
